# Records with an inconclusive call do not appear. A number with no mark means an inactive call. Calls of active or inactive are those of the source. Calls come from the whole dose curve; as a rule, active = well fitted cell-killing curve with a large enough effect; inconclusive = small, poorly fitted or top-dose-only effect; inactive = flat fitted curve, though single readings scatter.
# Assay: qHTS of pediatric cancer cell lines to identify multiple opportunities for drug repurposing: Confirmatory screen for A673 cells (AID 1347110);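 note: cells exposed to compound for 48 h before the viability read; nearly all actives have a fitted effect of over 65% in size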;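 for activity change, negative = cytotoxicity: plate controls were DMSO neutral control for no effect and bortezomib positive control for full effect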
# Details: A673 Ewing sarcoma cell viability; series mostly up to 45.9 µM; activity change, negative = cytotoxicity: at the top concentration
# In short: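 qHTS titration format: primary MIPE 0.78 nM-46 µM (11 pts), NPC 0.59 nM-46 µM; confirmation 11 pts. 48 h, CTG luminescence.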
# Potency is the fitted concentration of half-maximal effect.
Compound,Potency,"activity change, negative = cytotoxicity"
COc1ccc(-c2coc3cc(O)cc(O)c3c2=O)cc1,117 nM (active),
CN(C)C1CCN(C(=O)c2ccc(NC(=O)Nc3nc(N4CCOCC4)nc(N4CCOCC4)n3)cc2)CC1,73.7 nM (active),
CC(=NNC(=S)N1CCC1)c1ccccn1,23300 nM (active),
CC1(C)CCC[C@@]2(C)[C@@H]1CC[C@@]1(C)OC(=O)C[C@H]21,,-9.82%
O=C(NCc1ccncc1)C12C[C@H]3C[C@@H](C1)CC(c1ccc(Cl)cc1)(C3)C2,9270 nM (active),
COc1ncc(-c2ccc3nccc(-c4ccnnc4)c3c2)cc1NS(=O)(=O)c1ccc(F)cc1F,208 nM (active),
